Assay outcomes deposited in PubChem by several laboratories.
NPR2 activator: GC-B (human) receptor activation; activation, % at 10 µM; P20594; HEK293-GC-B cells, CNP EC30, cGMP TR-FRET; 0% at EC30 CNP, 100% saturating CNP; 0.11% of 370,000 active; AID 1920062;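 active = activation at 10 µM reaching about 35% in either raw or pattern-adjusted values, limit read from the data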
NPR1 activator: GC-A (human) enzyme activation | P16066 | HEK293 GC-A cells, cGMP TR-FRET, EC30 ANP; 0% at EC30 ANP, 100% saturating ANP | activation, % at 10 µM | 0.14% of 370,000 active; in the data active = activation above about 40%
Target sequence (P16066 whole entry, looked up): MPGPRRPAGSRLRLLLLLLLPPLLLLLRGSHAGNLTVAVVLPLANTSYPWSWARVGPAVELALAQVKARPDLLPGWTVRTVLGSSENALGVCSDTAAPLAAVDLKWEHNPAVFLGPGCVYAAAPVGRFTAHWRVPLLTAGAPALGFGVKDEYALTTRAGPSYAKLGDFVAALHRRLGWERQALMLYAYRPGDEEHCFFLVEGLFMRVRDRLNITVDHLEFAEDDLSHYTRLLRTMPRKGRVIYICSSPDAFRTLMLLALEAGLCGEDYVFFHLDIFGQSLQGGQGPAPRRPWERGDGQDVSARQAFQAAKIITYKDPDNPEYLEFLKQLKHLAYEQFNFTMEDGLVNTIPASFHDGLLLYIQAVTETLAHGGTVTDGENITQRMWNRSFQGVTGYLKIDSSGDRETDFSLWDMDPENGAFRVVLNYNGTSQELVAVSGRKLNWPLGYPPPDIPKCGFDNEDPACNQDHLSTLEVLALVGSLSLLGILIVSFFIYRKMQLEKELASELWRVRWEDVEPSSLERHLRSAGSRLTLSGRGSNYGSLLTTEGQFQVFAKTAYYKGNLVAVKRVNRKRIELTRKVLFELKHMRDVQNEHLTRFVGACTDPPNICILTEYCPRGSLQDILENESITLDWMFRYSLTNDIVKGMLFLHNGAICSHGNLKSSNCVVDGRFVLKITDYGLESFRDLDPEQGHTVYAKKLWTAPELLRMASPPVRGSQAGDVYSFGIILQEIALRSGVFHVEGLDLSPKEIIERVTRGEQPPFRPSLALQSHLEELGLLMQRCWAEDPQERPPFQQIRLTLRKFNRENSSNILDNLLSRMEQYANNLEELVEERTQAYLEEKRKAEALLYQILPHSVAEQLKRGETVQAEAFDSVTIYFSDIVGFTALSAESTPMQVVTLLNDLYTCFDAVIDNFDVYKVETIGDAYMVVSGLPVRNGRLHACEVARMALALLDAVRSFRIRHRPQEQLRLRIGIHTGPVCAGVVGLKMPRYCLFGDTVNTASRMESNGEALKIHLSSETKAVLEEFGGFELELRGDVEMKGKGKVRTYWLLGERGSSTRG
HIF activator: HIF pathway transcriptional activation; U2OS HRE-luciferase reporter, luminescence; normalized: DMSO 0%, desferrioxamine 100%; activation, % at 7.5 µM (by protocol); 0.32% of 300,000 active; AID 1910;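 active = mean activation of at least 10% of the iron chelator positive control signal, with at least half of replicates also reaching 10%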
KLK7 zymogen act: activators of human kallikrein-7 zymogen | P49862 | purified proKLK7, EDANS-DABCYL substrate fluorescence; 100% is mature enzyme control, 0% vehicle | activation, % at 7 µM | 0.9% of 370,000 active | AID 652039;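 active = activation above the mean of all tested compounds plus 3 SD, computed per campaign excluding outliers beyond control limits, cut at about 13% in these data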
KLK7 act conf: proKLK7 activation, confirmation; shares compounds with KLK7 zymogen act; activation, % at 7 µM; 68% of 3,200 active; purified proKLK7, EDANS-DABCYL substrate fluorescence; scaled: vehicle 0, mature enzyme 100;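 active = activation, as change over the incubation, above the mean of all tested compounds plus 3 SD, cut at about 13% in these data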
EDANS interfere: counter-screen for kallikrein-7 activators: EDANS-DABCYL optical interference | activation, % at 7 µM | AID 686952 | EDANS-DABCYL substrate fluorescence interference, no enzyme, 4 h; solvent 0%, active enzyme control 100% | shares compounds with KLK7 zymogen act | 80% of 3,200 active;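 active = activation above the all-compound mean plus 3 SD, ignoring values outside control-based bounds, cut at about 4.8% in these data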;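 note: value is the 4 h activation minus the activation read at time zero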
K7 EDANS ctr: optically interferes with EDANS-DABCYL fluorescence, kallikrein-7 activator counter-screen | shares compounds with KLK7 zymogen act | EDANS-DABCYL peptide fluorescence interference, no enzyme | EC50, µM | 20% of 250 active | AID 720493;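 active = compounds that raise the fluorescence signal in this interference counterscreen, with EC50 at or below 10 µM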;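 note: intact quenched peptide substrate alone read at 355 nm excitation and 520 nm emission; signal is fluorescence gain from T0 to T4 after four hours at room temperature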
* = called active by the depositor; nt = no result given. A selection: hits, their analogues and other compounds. The true share with any hit is near 1.3%.

SMILES	NPR2 activator	NPR1 activator	HIF activator	KLK7 zymogen act	KLK7 act conf	EDANS interfere	others
CSc1ccc(/C=C/C(=O)OCC(=O)NCC2CCCO2)cc1 (stereo not given)	-1	1	nt	18*	14*	16*
CCCc1cc(=O)oc2c3c(cc(OCC(=O)N[C@@H](CSC)C(=O)O)c12)OC(C)(C)CC3	-1	0	-1	32*	35*	31*
O=S(=O)(Nc1ccc(-c2nc3cccnc3s2)cc1)c1cc(F)ccc1F	1	4	3	16*	20*	21*
O=c1cc(CN2CCN(S(=O)(=O)c3ccc4c(c3)OCCO4)CC2)c2ccc(O)cc2o1	-2	-6	0	43*	62*	67*
COc1ccc(C(=O)NCC2CCCO2)cc1 (stereo not given)	0	-1	1	-1	nt	nt
NS(=O)(=O)c1ccc(CCNC(=O)c2cc(-c3ccco3)nc3ccccc23)cc1	1	-1	nt	-1	nt	nt
O=C(NC1CCCCN(Cc2cccc(Cl)c2)C1=O)c1cccs1 (stereo not given)	-6	-1	nt	0	nt	nt
CCCc1cc(=O)oc2cc(C)cc(OCC(=O)N3CCC(C(=O)O)CC3)c12	0	3	0	16*	13*	16*
O=S1(=O)c2ccc(N3CCN(Cc4ccccc4F)CC3)cc2Oc2ccccc2CN1Cc1cn(Cc2ccc(F)cc2)nn1	3	2	nt	-1	nt	nt
COC(=O)C1CN(Cc2ccc(Cl)cc2)CCS(=O)(=O)N1Cc1cn(Cc2ccc(OC)cc2)nn1 (stereo not given)	-7	-3	nt	0	nt	nt
C(=C\c1ccccc1)/CSc1nnc(COc2ccccc2)n1Cc1ccco1	-7	-7	nt	0	nt	nt
CN(C)CCNc1oc(-c2cccc(Cl)c2)nc1C#N	-14	-7	0	59*	31*	34*
COc1ccc(-c2c(C)oc3c(CN4CCCCC4C)c(O)ccc3c2=O)cc1 (stereo not given)	-1	3	0	41*	50*	52*
CN1C(=O)c2cc(NC(=O)c3ccccc3)ccc2OC[C@H]2O[C@@H](CC(=O)NCC3CC3)CC[C@@H]21	-7	2	nt	0	nt	nt
COc1ccccc1Oc1coc2c(CN(C)C)c(O)ccc2c1=O	-4	11	0	62*	63*	69*
COCCNC(=S)NCCCNc1nc2cc3c(cc2cc1C#N)OCO3	-5	0	0	25*	14*	19*
COc1cc(C2N(C)C(=O)c3ccccc3N2C)ccc1O (stereo not given)	0	3	-1	46*	43*	42*
COc1ccc(C(=O)COc2ccc3ccc(=O)oc3c2)cc1	1	0	0	2	nt	nt
COc1cc(OC)c(OC)cc1/C=N/NC(=O)c1ccc(=O)n(C)c1	-8	-4	0	0	nt	nt
COCCCn1c(=N)c(C(=O)NC2CCCCC2)cc2c(=O)n3ccccc3nc21	3	7	0	150*	4	-3
Cc1ccc(-c2cc3nc(-c4ccco4)cc(N4CCN(Cc5ccoc5)CC4)n3n2)cc1	-10	0	nt	nt	nt	nt
O=C(C1CCC1)N1CCc2cc(S(=O)(=O)C3CCN(Cc4ccc(F)cc4)CC3)ccc21	-1	-2	nt	0	nt	nt
COc1ccc2oc3ccccc3c(=O)c2c1	-4	-2	4	25*	70*	62*
CCOc1ccccc1C1C2=C(COC2=O)Nc2cc3c(cc21)OCO3 (stereo not given)	-26	-57	2	16*	-20	-19
CCCOc1ccccc1N/C(N)=N/c1nc(C)cc(C)n1	0	-4	0	0	nt	nt
SMILES	NPR2 activator	NPR1 activator	HIF activator	KLK7 zymogen act	KLK7 act conf	EDANS interfere	others
Cc1ccc(NC(=O)c2cc(S(=O)(=O)N3CCCCC3)ccc2N2CCOCC2)cc1S(=O)(=O)N(C)C	2	-6	nt	0	nt	nt
CCN(CC)C(=O)CNc1nnnn1-c1ccccc1	-2	0	nt	1	nt	nt
COc1ccccc1-c1c(C)oc2cc(OC(=O)c3ccco3)ccc2c1=O	6	-2	0	268*	376*	359*
C[C@H](O)[C@@H]1C(=O)N2CCc3c([nH]c4ccccc34)[C@@H]2C[C@@H]1N(C)Cc1ccc(Cl)cc1	10	13	nt	52*	13*	13*
COc1ccc(OC)c2sc(NC(=O)C3=COCCO3)nc12	-6	-2	0	56*	8	2
Cc1[nH]nc2c1C(c1ccc(OC(=O)c3ccco3)cc1)C(C#N)=C(N)O2 (stereo not given)	-3	-3	0	310*	1	-2
Cc1ccc(-c2cn3cccnc3n2)cc1NC(=O)c1ccc(Br)o1	3	-3	0	22*	17*	4.9*	K7 EDANS ctr=>69
COc1ccc(Oc2c(Cl)cnn(CC(=O)C(c3ccccc3)c3ccccc3)c2=O)cc1	-28	-32	nt	0	nt	nt
COC(=O)c1cnn(-c2ccc(Cl)cc2)c1/C=N/NC(=S)Nc1ccccc1	-5	-13	nt	nt	nt	nt
COc1ccc2cc3cc(C(=O)NCCC(C)C)oc3nc2c1	0	6	-2	-15	nt	nt
COC(=O)CSc1ccccc1C(=O)OC	-1	0	0	55*	84*	83*
CN(C)S(=O)(=O)c1ccc(C(=O)Nc2nc(-c3cccs3)cs2)cc1	0	4	0	47*	27*	129*
O=C(COc1ccc(/C=N/NC(=O)c2ccncc2)cc1)Nc1ccccc1	-3	3	0	27*	-22	-15
O=C(O)c1cccc(C(=O)O)n1	nt	nt	0	nt	nt	nt
CCOc1ccc(N/C=C\C(=O)c2ccc3c(c2)OCO3)cc1	-6	-3	1	0	nt	nt
O=C1c2ccccc2-c2n[nH]c3cccc1c23	-4	10	nt	63*	74*	75*
CCc1c(C(=O)C(C)O)c2n3c1CCC[C@@H]3CC2 (stereo not given in full)	-3	0	nt	nt	nt	nt
CCCC1CCC2(CCCN2CCOC(=S)Nc2ccccc2Br)CC1 (stereo not given)	-2	-4	nt	nt	nt	nt
c1nc(NCC2CCCOC2)c2cc(-c3ccc4c(c3)OCO4)ccc2n1 (stereo not given)	-9	-1	nt	nt	nt	nt
O=c1nc(-c2ccccc2)c2cc(Br)ccc2[nH]1	-16	-8	-4	4	nt	nt
Cc1cccc(-n2c(O)c(C=Nc3ccccc3)c3ccccc3c2=O)n1	1	-4	0	17*	15*	16*
CN[C@H]1C[C@H]2c3[nH]c4ccccc4c3CCN2C(=O)[C@H]1[C@H](C)O	15	21	nt	28*	14*	13*
O=C(NC1CCCC1)C1CCN(S(=O)(=O)c2ccc3[nH]c(=O)oc3c2)CC1	12	0	nt	0	nt	nt
